In PubChem BioAssay (NCATS):
Inconclusive results are not listed. Calls of active or inactive are those of the source. Unless noted, calls come from the whole dose curve; as a rule, active = well fitted curve in the direction sought with a large enough effect; inconclusive = small, poorly fitted or top-dose-only effect, or another doubt; inactive = no such curve, though single readings can be large; an effect the other way counts as inactive or inconclusive.

How the values were obtained:
[1] = Cell Viability - BJ (AID 421; calls by dose curve;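 note: potency is the fitted concentration of half-maximal effect; cells exposed to compound for 40 hours at 37 °C before readout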); conditions: BJ fibroblast viability, qHTS
Summary of the method: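 Cytotoxicity in human BJ foreskin fibroblasts is scored as loss of cellular ATP after a 40-hour exposure, measured by luciferase luminescence. Controls are DMSO and 100 uM tamoxifen.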

[2] = Cell Viability - Jurkat (AID 426;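 active = dose-dependent loss of cell ATP signal giving a full or clear fitted curve, ranked by lower potency value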; note: potency is the fitted concentration of half-maximal effect); conditions: qHTS
Summary of the method: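 Luminescent ATP read-out (CellTiter-Glo, 20 min at room temperature) after 40 hr compound exposure at 37 °C of Jurkat E6-1 cells, 5000/well. Decreased ATP taken as cytotoxicity; AC50 from standard Hill equation.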

[3] = Cell Viability - Hek293 (AID 427;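 active = compounds whose dose-response curve shows a full or clear partial loss of cell viability, called from curve shape rather than a numeric limit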;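 note: potency is the fitted concentration of half-maximal effect; cells exposed to compound for 40 hours at 37 °C before reading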); conditions: qHTS
Summary of the method: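 qHTS, human embryonic kidney (adenovirus-transformed) cells; 40 hr cpd, 37 °C; CellTiter-Glo ATP luminescence. Norm: DMSO = 0, 100 uM tamoxifen = 100% inhibition. Hill-fit AC50.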

[4] = Cell Viability - HepG2 (AID 433; calls by dose curve;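 note: potency is the fitted concentration of half-maximal effect; potency for ATP loss meaning cytotoxicity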); conditions: qHTS
Summary of the method: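 HepG2 cells, 1500 per well, treated 40 hr at 37 °C in complete medium; viability from intracellular ATP by CellTiter-Glo luminescence. Normalized to DMSO and 100 uM tamoxifen; AC50 from Hill fit of qHTS concentration-response.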

[5] = Cell Viability - MRC5 (AID 434; calls by dose curve;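 note: potency is the fitted concentration of half-maximal effect; potency reflects cytotoxicity seen as loss of intracellular ATP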); conditions: MRC5 lung fibroblast viability, qHTS
Summary of the method: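 AC50 values come from Hill-equation fits of intracellular ATP loss, measured by CellTiter-Glo luminescence. Normal lung fibroblasts (MRC5) had 40 hr compound treatment at 37 C, normalized between DMSO and 100 uM tamoxifen.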

[6] = Cell Viability - SK-N-SH (AID 435; calls by dose curve; note: potency is the fitted concentration of half-maximal effect); conditions: SK-N-SH neuroblastoma cell viability qHTS
Summary of the method: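 SK-N-SH neuroblastoma cells (1500/well) treated 40 h at 37 °C in complete medium; viability read as cellular ATP by CellTiter-Glo luminescence. Normalized to DMSO and 100 uM tamoxifen; AC50 from Hill fits of qHTS concentration-response.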

[7] = biological target: Mitogen-activated protein kinase 10 (Mus musculus) (UniProt Q61831); experiment: JNK3 AlphaScreen Assay (AID 530; active = well fitted curve in either direction with a large enough effect, not every such curve was filed as active;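 note: kinase came from lysate of stimulated human HepG2 cells; signal reports phosphorylation of biotinylated GST-cJun 1-79 at Ser73 with 10 µM ATP; % is set by controls: 0 for no effect and ±100 for the full control effect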); conditions: JNK3 lysate, c-Jun phosphorylation; series mostly up to 57.1 µM
Summary of the method: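 Kinase buffer: 20 mM Tris-HCl pH 7.6, 10 mM MgCl2, 1 mM DTT, 0.1 mM Na3VO4, 0.01% Tween-20; ATP 10 uM. Substrate biotin-GST-cJun(1-79), enzyme from activated HepG2 lysates. Detection by Ser73 phospho-antibody AlphaScreen.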

[8] = Cell Viability - N2a (AID 540); conditions: N2a mouse neuroblastoma cell viability; activity change, negative = cytotoxicity: at 92.2 µM (top of the series);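 note: plate controls were DMSO alone for no effect and tamoxifen control for full effect; nearly all actives have a fitted effect of over 45% in size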
Summary of the method: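 N2a mouse neuroblastoma, 1500 cells/well, 5 hr settle; compound 40 hr, 37 °C; CellTiter-Glo 20 min RT; luminescence; Hill-fit AC50.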

[9] = Cell Viability - NIH 3T3 (AID 541); conditions: NIH 3T3 cell viability, qHTS; activity change, negative = cytotoxicity: at 92.2 µM (top of the series);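 note: plate controls were DMSO alone for no effect and tamoxifen positive control for full effect; nearly all actives have a fitted effect of over 25% in size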
Summary of the method: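 qHTS format; 40 hr compound exposure, 37 °C; CellTiter-Glo luminescence (cellular ATP) read-out after 20 min at RT. Decrease in ATP = cytotoxicity; AC50 from standard Hill fit.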

[10] = Cell Viability - HUV-EC-C (AID 542); conditions: HUV-EC-C endothelial cell viability, qHTS; series mostly up to 92.2 µM; note: % is set by controls: 0 for no effect and ±100 for the full control effect; nearly all actives have a fitted effect of over 35% in size
Summary of the method: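 Luminescent ATP read-out (CellTiter-Glo, 20 min room temperature) after 40 hr compound treatment of HUV-EC-C cells at 37 °C. Concentration-response data fitted with the standard Hill equation to give AC50; tamoxifen and doxorubicin served as positive controls.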

[11] = Cell Viability - H-4-II-E (AID 543); conditions: H-4-II-E rat hepatoma viability; series mostly up to 92.2 µM; note: % is set by controls: 0 for no effect and ±100 for the full control effect; nearly all actives have a fitted effect of over 35% in size
Summary of the method: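 qHTS, rat hepatoma H-4-II-E, 1500 cells/well; 40 hr compound exposure, 37 °C; CellTiter-Glo ATP luminescence after 20 min RT; AC50 by standard Hill fit.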

[12] = Cell Viability - SH-SY5Y (AID 544); conditions: SH-SY5Y neuroblastoma cell viability; viability change, negative = cytotoxic: at 92.2 µM (top of the series); note: nearly all actives have a fitted effect of over 55% in size
Summary of the method: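 SH-SY5Y, 1500 cells/well, 5 hr pre-incubation 37 °C; cpd 40 hr 37 °C; CellTiter-Glo 20 min RT; luminescence (ATP) read. qHTS concentration-response, Hill fit → AC50. Tamoxifen, doxorubicin as positive controls.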

[13] = Cell Viability - Renal Proximal Tubule (AID 545); conditions: renal proximal tubule cells viability, primary cells of rat origin; series mostly up to 91.7 µM; note: nearly all actives have a fitted effect of over 40% in size
Summary of the method: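 Rat renal proximal tubule primary cells, 1000/well, exposed to compounds for 40 hr at 37 °C in complete medium; cellular ATP read by CellTiter-Glo luminescence. AC50 from concentration-response fitted with standard Hill equation.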

[14] = Cell Viability - Mesenchymal (AID 546); conditions: mesenchymal cells viability, qHTS; series mostly up to 91.7 µM;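 note: cells exposed to compound for 40 hours before reading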
Summary of the method: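 CellTiter-Glo luminescence (intracellular ATP, 20 min room temperature) after 40 hr compound exposure at 37 °C of 1000 glomerulus-derived human kidney mesenchymal cells/well; AC50 values obtained by fitting qHTS concentration-response data to the Hill equation.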

[15] = Cellular Toxicity (caspase-3) HepG2 (AID 654); conditions: HepG2 caspase-3 activation, luminescence; series mostly up to 92.2 µM;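 note: cells exposed to compound for 16 hours before reading; 0% = DMSO alone and 100% = caspase signal from 100 µM tamoxifen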
Summary of the method: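 Luminescent Caspase-Glo 3/7 readout after 16 hr compound exposure of human hepatocellular carcinoma HepG2 cells at 37 °C; qHTS concentration-response, normalized DMSO = 0%, 100 uM tamoxifen = 100%; AC50 by standard Hill equation.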

[16] = Cellular Toxicity (caspase-3) Jurkat (AID 655); conditions: Jurkat caspase-3 activation, luminescence; caspase-3 activation: at 92.2 µM (top of the series), DMSO = 0%, tamoxifen = 100%;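 note: cells exposed to compound for 16 h at 37 °C before reading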; note: potency is the fitted concentration of half-maximal effect
Summary of the method: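 Jurkat cells (5000/well) in complete medium exposed 16 h at 37 C; caspase-3/7 activity read by Caspase-Glo luminescence after 20 min at room temperature. Normalized to DMSO and 100 uM tamoxifen; AC50 from Hill fits.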

[17] = Cellular Toxicity (caspase-3) SHSY5Y (AID 657); conditions: SH-SY5Y caspase-3 activation, DMSO zero, 10 µM staurosporine = 100%; series mostly up to 91.7 µM
Summary of the method: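 SH-SY5Y human neuroblastoma cells, 1500/well, exposed to compound for 16 hours at 37 °C in complete medium. Caspase-3/7 activity read by Caspase-Glo luminescence after 1 hr at room temperature, normalized to DMSO and 10 uM staurosporine; AC50 from Hill fit.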

[18] = Cellular Toxicity (caspase-3) BJ (AID 658); conditions: BJ fibroblasts, luminescence, normalized: DMSO 0%, staurosporine 100%; series mostly up to 91.7 µM
Summary of the method: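 Caspase-Glo 3/7 luminescence, read 1 hr after reagent at room temperature, in normal BJ fibroblasts exposed 16 hours at 37 °C. AC50 values from Hill-equation concentration-response, scaled between DMSO basal and 10 uM staurosporine as 100%.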

[19] = Cellular Toxicity (caspase-3) MRC-5 (AID 659); conditions: MRC-5 cells, luminescence, normalized: DMSO 0%, 10 µM staurosporine 100%; series mostly up to 91.7 µM
Summary of the method: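 Luminescent Caspase-Glo 3/7 read-out (1 h, room temperature) after a 16 h, 37 °C compound exposure of MRC-5 lung fibroblasts at 1500 cells/well. Concentration-response AC50 from Hill equation; 0% DMSO, 100% 10 uM staurosporine.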

[20] = Cellular Toxicity (caspase-3) HUV-EC-C (AID 656); conditions: HUV-EC-C cells, caspase-3 activation (apoptosis), vehicle = 0, 100 µM tamoxifen = 100%; series mostly up to 92.2 µM
Summary of the method: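 HUV-EC-C cells (1000/well) in complete medium, compound-treated 16 h at 37 °C; caspase-3/7 activity read by Caspase-Glo 3/7 luminescence. Normalized to DMSO (basal) and 100 uM tamoxifen (100%); AC50 from Hill-equation concentration-response fits.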

CCC(=O)/C=C/C1C(C)=CCCC1(C)C (configuration not stated)
inactive: Potency [1] > 92 µM | Potency [2] > 92 µM | Potency [3] > 92 µM | Potency [4] > 92 µM | Potency [5] > 92 µM | Potency [6] > 92 µM | outcome [7] | activity change, negative = cytotoxicity [8] -6.46% | Potency [9] | Potency [10] | Potency [11] | Potency [12] | Potency [13] | Potency [14] | Potency [15] | caspase-3 activation [16] 2.94% | outcome [17] | outcome [18] | outcome [19]

OC/C(Br)=C(\Br)CO
inactive: Potency [1] > 92 µM | Potency [2] > 92 µM | Potency [3] > 92 µM | Potency [4] > 92 µM | Potency [5] > 92 µM | Potency [6] > 92 µM | outcome [7] | activity change, negative = cytotoxicity [8] -4.76% | Potency [9] | Potency [10] | Potency [11] | Potency [12] | Potency [13] | Potency [14] | Potency [15] | caspase-3 activation [16] 3.75% | outcome [17] | outcome [18] | outcome [19]

CNC(=O)c1ccccc1
inactive: Potency [1] > 92 µM | Potency [2] > 92 µM | Potency [3] > 92 µM | Potency [4] > 92 µM | Potency [5] > 92 µM | Potency [6] > 92 µM | outcome [7] | activity change, negative = cytotoxicity [8] -4.58% | Potency [9] | Potency [10] | Potency [11] | Potency [12] | Potency [13] | Potency [14] | caspase-3 activation [16] 0.307% | outcome [17] | outcome [18] | outcome [19]

CCCCC(C=O)CC (configuration not stated)
inactive: Potency [1] > 92 µM | Potency [2] > 92 µM | Potency [3] > 92 µM | Potency [4] > 92 µM | Potency [5] > 92 µM | Potency [6] > 92 µM | outcome [7] | activity change, negative = cytotoxicity [8] 2.46% | Potency [9] | Potency [10] | Potency [11] | Potency [12] | Potency [13] | Potency [14] | caspase-3 activation [16] -0.967% | outcome [17] | outcome [18]

Cc1ccc2cccnc2c1
inactive: Potency [1] > 92 µM | Potency [2] > 92 µM | Potency [3] > 92 µM | Potency [4] > 92 µM | Potency [5] > 92 µM | Potency [6] > 92 µM | outcome [7] | activity change, negative = cytotoxicity [8] -6.28% | Potency [9] | Potency [10] | Potency [11] | Potency [12] | Potency [13] | Potency [14] | caspase-3 activation [16] -0.667% | outcome [20] | outcome [17] | outcome [18] | outcome [19]

C=CCCCCCC
inactive: Potency [1] > 92 µM | Potency [2] > 92 µM | Potency [3] > 92 µM | Potency [4] > 92 µM | Potency [5] > 92 µM | Potency [6] > 92 µM | outcome [7] | activity change, negative = cytotoxicity [8] 6.33% | Potency [9] | Potency [10] | Potency [11] | Potency [12] | Potency [13] | Potency [14] | Potency [15] | caspase-3 activation [16] -1.08% | outcome [17] | outcome [18] | outcome [19]

O=Nc1ccc(NO)cc1
inactive: Potency [1] > 92 µM | Potency [3] > 92 µM | Potency [4] > 92 µM | Potency [5] > 92 µM | Potency [6] > 92 µM | outcome [7] | activity change, negative = cytotoxicity [8] 16.3% | Potency [9] | Potency [10] | Potency [11] | Potency [14] | Potency [15] | outcome [20] | outcome [17] | outcome [18]
active: Potency [2] 51.1 µM | viability change, negative = cytotoxic [12] -93.1% | Potency [16] 31.6 µM

Cc1ccc(C(=O)O)cc1
inactive: Potency [1] > 92 µM | Potency [2] > 92 µM | Potency [3] > 92 µM | Potency [4] > 92 µM | Potency [5] > 92 µM | Potency [6] > 92 µM | outcome [7] | activity change, negative = cytotoxicity [8] 3.7% | Potency [9] | Potency [10] | Potency [11] | Potency [12] | Potency [13] | Potency [14] | caspase-3 activation [16] 1.89% | outcome [20] | outcome [17] | outcome [18]

COC(=O)CCC(=O)OC
inactive: Potency [1] > 92 µM | Potency [2] > 92 µM | Potency [3] > 92 µM | Potency [4] > 92 µM | Potency [5] > 92 µM | Potency [6] > 92 µM | outcome [7] | activity change, negative = cytotoxicity [8] -1.63% | Potency [9] | Potency [10] | Potency [11] | Potency [12] | Potency [13] | Potency [14] | Potency [15] | caspase-3 activation [16] 1.38% | outcome [17] | outcome [18]

CC(=O)Nc1ccc(N)cc1
inactive: Potency [1] > 92 µM | Potency [2] > 92 µM | Potency [3] > 92 µM | Potency [4] > 92 µM | Potency [5] > 92 µM | Potency [6] > 92 µM | outcome [7] | activity change, negative = cytotoxicity [8] 4.55% | Potency [9] | Potency [10] | Potency [11] | Potency [12] | Potency [13] | Potency [14] | Potency [15] | outcome [20] | outcome [17] | outcome [18] | outcome [19]

C=Cc1ccccn1
inactive: Potency [1] > 92 µM | Potency [2] > 92 µM | Potency [3] > 92 µM | Potency [4] > 92 µM | Potency [5] > 92 µM | Potency [6] > 92 µM | outcome [7] | activity change, negative = cytotoxicity [8] 5.72% | Potency [9] | Potency [10] | Potency [11] | Potency [12] | Potency [13] | Potency [14] | Potency [15] | outcome [20] | outcome [17] | outcome [18]
